# Rows were chosen to be rich in hits. Some 6.9% of all compounds tested hit in one or more screens of this group.
# SW480 rerep = DNA re-replication induction in SW480 cells; SW480 DNA re-replication, Hoechst DNA content imaging, 48 h; Potency, µM (top dose mostly 46.1 µM), inactives show at the highest dose re-replication activation, most hits filed as activators; 1.8% of 340,000 active; AID 624297; note: potency is the fitted concentration of half-maximal effect; % of control where 0% means no effect; nearly all actives have a fitted effect of over 55% in size
#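 DNA re-replication was detected as more nuclei of elevated Hoechst intensity after 48 hr exposure to compound (23 nL pinned per well of 250 cells).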
# KB-3-1 cytotox = KB-3-1 parental cell cytotoxicity; Potency, µM (titrated, usually from 46.1 µM), usual class: cytotoxic; KB-3-1 viability, CellTiter-Glo ATP luminescence, 72 h; 1.4% of 400,000 active; AID 1347075; note: potency is the fitted concentration of half-maximal effect; % is set by controls: 0 for no effect and ±100 for the full control effect; nearly all actives have a fitted effect of over 60% in size
#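 Here the drug-naive KB-3-1 line serves as comparator for MDR sub-line selectivity; cells received compound titrations, 72 h at 37 °C, then CellTiter-Glo readout.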
# S-ASM inh = human S-ASM enzyme inhibition; Potency, µM (titrated, usually from 57.5 µM), for inactives: top-dose activity change, negative = inhibition, usual class: inhibitors; placental ASM, HMU-PC fluorogenic substrate, 60 min; 0.006% of 340,000 active; P17405; AID 504937; note: potency is the fitted concentration of half-maximal effect
# Target sequence (P17405 47-631 limits assumed): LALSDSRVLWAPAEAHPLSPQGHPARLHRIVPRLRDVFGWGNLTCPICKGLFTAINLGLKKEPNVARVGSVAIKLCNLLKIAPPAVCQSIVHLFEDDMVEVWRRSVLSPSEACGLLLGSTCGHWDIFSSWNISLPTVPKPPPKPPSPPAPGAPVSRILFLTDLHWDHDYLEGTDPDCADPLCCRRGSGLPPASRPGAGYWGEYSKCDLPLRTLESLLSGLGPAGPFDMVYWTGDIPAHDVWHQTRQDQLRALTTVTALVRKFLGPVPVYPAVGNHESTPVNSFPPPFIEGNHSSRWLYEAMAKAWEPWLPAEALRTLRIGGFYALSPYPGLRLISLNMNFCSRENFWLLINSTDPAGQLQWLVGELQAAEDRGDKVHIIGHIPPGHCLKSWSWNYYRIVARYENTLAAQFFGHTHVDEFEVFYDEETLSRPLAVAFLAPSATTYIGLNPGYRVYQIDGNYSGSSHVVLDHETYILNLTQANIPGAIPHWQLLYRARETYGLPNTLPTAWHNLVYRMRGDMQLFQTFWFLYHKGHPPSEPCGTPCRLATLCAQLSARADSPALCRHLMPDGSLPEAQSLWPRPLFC
#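 Fluorescence read-out (Ex 386 nm, Em 447 nm) after stopping the reaction at pH 10. Enzyme: ASM from human placenta; substrate HMU-PC0, 9 uM final; 60 min, 37 °C. Compound preincubation 10 min, ambient temperature.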
# MCF10A rereplic = DNA re-replication induction in MCF 10a cells; MCF 10A DNA re-replication, Hoechst nuclear intensity, 48 h; Potency, µM (titrated, usually from 46.1 µM), for the others: at the top dose activity, positive = re-replication, usual class: activators; 2.9% of 350,000 active; note: potency is the fitted concentration of half-maximal effect; % of control where 0% means no effect; nearly all actives have a fitted effect of over 50% in size
# Giardia kill = kills Giardia lamblia; activity change, % at 7.66 µM, hits read low; 0.15% of 340,000 active; Giardia lamblia trophozoite viability; in the data active = activity change below about -80%; inconclusive = between about -30% and that limit;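 note: parasites exposed to compound for two days anaerobically before the ATP read; % is set by controls: 0 for no effect and ±100 for the full control effect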
#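 Luminescence from cellular ATP indicates surviving trophozoites (100 cells/well) following 48 hrs anaerobic compound treatment at 37 deg C; signal develops 15-30 min at room temperature.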
# KB-V1 cytotox = KB-V1 MDR subline cytotoxicity; KB-V1 MDR cells viability, CellTiter-Glo, 72 h; Potency, µM (doses to about 46.1 µM), actives largely listed as cytotoxic; 3.4% of 400,000 active; AID 1347076; note: potency is the fitted concentration of half-maximal effect; % is set by controls: 0 for no effect and ±100 for the full control effect; nearly all actives have a fitted effect of over 60% in size
#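 KB-V1 MDR subline cells in DMEM (phenol-red free, 10% FBS) exposed to compounds in qHTS concentration series for 72 h at 37 degrees C. Viability read by CellTiter-Glo luminescence; concentration-effect curves fitted after normalization and correction.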
# An asterisk follows results filed as active; i = inactive; ? = inconclusive; / = not tested or not shown. Unless noted, calls come from the whole dose curve; as a rule, active = well fitted curve in the direction sought with a large enough effect; inconclusive = small, poorly fitted or top-dose-only effect, or another doubt; inactive = no such curve, though single readings can be large; an effect the other way counts as inactive or inconclusive.
SMILES,SW480 rerep,KB-3-1 cytotox,S-ASM inh,MCF10A rereplic,Giardia kill,KB-V1 cytotox
CCOc1cc2sc(N3CCC(C(=O)Nc4ccccc4C(=O)OC)CC3)nc2cc1Br,/,i,/,/,/,i
O=C(/C=C/c1ccccc1Cl)c1ccccc(=O)c1O,11.6µM*,20.6µM*,-0.7%,10.3µM*,1.9,18.4µM*
O=C(NCC(c1cccs1)N1CCOCC1)c1ccccc1NS(=O)(=O)c1ccc(Cl)c([N+](=O)[O-])c1 (centres undefined),-3.7%,i,-4.6%,14.6µM*,2.1,?
c1ccc(Cn2nnc3c(Nc4ccc5c(c4)OCO5)nc(C4CC4)nc32)cc1,2.0%,i,162.1%,10.3µM*,1.1,i
CN(C)c1nc(=NCc2cccs2)ss1,?,?,-3.2%,?,-80.8*,?
O=C(COc1ccccc1)Nc1ccccc1N1CCCCC1,0.9%,i,-6.4%,?,4.2,i
O=[N+]([O-])c1ccc(NCCCN2CCOCC2)c([N+](=O)[O-])c1,-7.7%,i,-9.8%,16.6%,?,i
COc1ccc2[nH]c(=O)c(CN(c3ccc(C)c(C)c3)S(C)(=O)=O)cc2c1,-22.6%,i,25.0%,-14.0%,0.2,i
CCn1ncc(C2=NOC(C(=O)NCc3ccc(OC)cc3)C2)c1C (centres undefined),?,?,1.6%,?,-1.6,?
CC(=O)N1CCc2cc(S(=O)(=O)NC(Cc3ccccc3)C(=O)Nc3ccc(Cl)cc3)ccc21 (centres undefined),/,i,/,/,/,?
Cc1ccc(C2(C)CC(C)(C)N(C(=O)CSc3nnc(C)s3)c3ccccc32)cc1 (centres undefined),1.4%,?,-10.1%,?,4.5,?
COc1cc(/C=N/NC(=O)c2ccc(-c3ccccc3)cc2)cc(OC)c1OC,9.2µM*,i,-24.2%,21.4%,22.5,i
CCOc1ccc(CC(=O)Nc2c(C(=O)c3ccc(C)cc3)oc3ccccc23)cc1OCC,/,i,/,/,/,i
Cc1ccc2[nH]c(C)cc(=S)c2c1,20.6µM*,?,-3.0%,23.1µM*,19.9,?
CCN1CCOC(CC(=O)Nc2cccc([N+](=O)[O-])c2)C1=O (centres undefined),109.1%,i,0.0%,20.6µM*,-4.2,i
Cc1cc(C)c(OCC(=O)Nc2ccccc2N2CCOCC2)c(C)c1,?,20.6µM*,-11.2%,?,5.7,i
Cc1ccc2ccc3c(c2n1)NS(=O)(=O)c1ccc(C(F)(F)F)cc1-3,/,/,/,/,4.7,/
COc1cccc(-c2noc(COc3ccc(C(C)(C)C)cc3)n2)c1,/,i,/,/,/,?
Cc1ccc2nc(-c3ccncc3)c(NC3CCCCC3)n2c1,0.4%,?,23.4%,9.1%,16.9,20.6µM*
Brc1ccc(CNc2ccc3ncccc3c2)cc1,-4.9%,?,155.1%,14.6µM*,-0.9,?
Cc1onc(-c2c(F)cccc2Cl)c1C(=O)OCC(=O)Nc1cccc(S(=O)(=O)N(C)C)c1,-0.5%,?,-1.1%,7.2%,7.5,4.11µM*
Cc1oc(-c2cccc(Cl)c2)nc1CSCC(=O)NCc1ccccc1Cl,/,i,/,/,/,?
Cn1cccc1C(=O)Nc1ccc(Cl)c(S(=O)(=O)N2CCCCC2)c1,0.8%,?,-4.4%,1.8%,-1.4,20.6µM*
CN(C)CCN1CCN(C2CN(Cc3cn(Cc4ccccc4C(F)(F)F)nn3)S(=O)(=O)C2)CC1 (centres undefined),/,i,/,/,/,i
O=C(N/N=C/c1c[nH]c2ccccc12)c1ccccc1,0.2%,i,1.2%,8.7%,-13.4,i
SMILES,SW480 rerep,KB-3-1 cytotox,S-ASM inh,MCF10A rereplic,Giardia kill,KB-V1 cytotox
Cc1cc(C)n(C(C)Sc2ccccc2)n1 (centres undefined),-58.7%,i,6.1%,-25.9%,-4.8,i
O=C(Nc1ccc(Cl)c([N+](=O)[O-])c1)C(Sc1ccccc1)c1ccccc1 (centres undefined),12.7%,25.9µM*,-7.0%,?,10.4,?
O=C(Nc1ccc(Cl)cc1)C1CCN(C(=O)NC2CCCCC2)CC1,-2.7%,i,-0.5%,0.1%,-6.4,i
CN1CCN(C(=O)c2ccccc2Nc2ccc(SC(F)F)cc2)CC1,-4.1%,i,6.2%,1.4%,5.3,i
Cc1cccc(N/N=C(\C(N)=O)C2=NC(C)(C)Cc3ccccc32)c1,15.9%,16.4µM*,-20.9%,11.6µM*,-4.0,23.1µM*
O=C(NC(c1ccccc1)c1ccccc1)C1CCCC1,?,i,1.4%,-4.4%,-3.9,16.4µM*
O=C(Cn1cnc2c(nnn2Cc2ccc(F)cc2)c1=O)N1CCN(c2ccccc2)CC1,-13.2%,i,-1.9%,8.7%,-5.9,9.2µM*
O=C(CCn1cccn1)NCc1ccc(Cl)cc1,/,i,/,/,/,i
CCCOc1ccc(/C=N/Nc2cc(N3CCOCC3)ncn2)c(O)c1,?,11.6µM*,25.8%,15.0%,17.1,i
CC1CCc2c(sc3nc(C(C)(C)C)nc(N4CCN(C(=O)CCl)CC4)c23)C1 (centres undefined),5.17µM*,?,-9.7%,14.6µM*,13.8,?
Fc1ccc(NC(=S)N2CCn3cccc3C2c2cccnc2)cc1 (centres undefined),-2.5%,i,-1.1%,-0.4%,-23.9,i
Cc1ccc2[nH]c3c(=O)n(CC(=O)N4CCCCC4)ncc3c2c1,/,i,/,/,/,i
O=C(Nc1ccccc1)Nc1ccc(F)cc1F,8.2µM*,i,2.4%,21.9%,-13.0,i
CCc1cccc(N2C(=O)CSC23C(=O)N(Cc2ccccc2F)c2ccccc23)c1 (centres undefined),/,20.6µM*,/,/,/,14.6µM*
CC1CCCCN1S(=O)(=O)c1ccc(C(=O)Nc2nnc(-c3ccccc3Cl)o2)cc1 (centres undefined),22.6%,?,0.8%,?,-10.8,16.4µM*
COc1cccc(C(=O)CN2CCN(S(=O)(=O)c3ccc(Cl)cc3)CC2)c1,/,i,/,/,/,i
COc1ccc(OC)c(Nc2nc(C3CC3)nc3c2nnn3Cc2ccccc2)c1,-23.9%,i,7.7%,-14.1%,-13.1,2.06µM*
COc1ccc(C)cc1S(=O)(=O)N1CCN(C/C=C/c2ccccc2)CC1,-2.6%,i,0.0%,0.3%,2.3,18.4µM*
Cn1c(Cc2cccs2)nnc1SCc1nc2ccccc2[nH]1,0.4%,i,3.7%,2.6%,4.6,i
COc1ccc(C2=NN(c3nc(-c4ccccc4)c(CC(=O)O)s3)C(c3ccco3)C2)cc1 (centres undefined),?,i,189.2%,20.6µM*,-14.7,i
O=C(Cc1ccccc1)Nc1c2c(nn1-c1cccc(Cl)c1)CS(=O)(=O)C2,-5.4%,i,2.7%,18.9%,-12.0,20.6µM*

# Screens from PubChem BioAssay.
